Bioassay records from PubChem BioAssay.
Hits are enriched below; roughly 1.7% of the tested compounds scored in any of these assays.
PTHR1 ag – activates the human parathyroid hormone receptor PTHR1. AID 743266. Potency, µM (doses to about 115 µM), most hits filed as activators. hit rate 0.075% among 410,000. HEK293 GP2 PTHR1 cells, GloSensor cAMP luminescence, 1 h. Q03431; note: nearly all actives have a fitted effect of over 55% in size
Target sequence (Q03431 whole entry, looked up): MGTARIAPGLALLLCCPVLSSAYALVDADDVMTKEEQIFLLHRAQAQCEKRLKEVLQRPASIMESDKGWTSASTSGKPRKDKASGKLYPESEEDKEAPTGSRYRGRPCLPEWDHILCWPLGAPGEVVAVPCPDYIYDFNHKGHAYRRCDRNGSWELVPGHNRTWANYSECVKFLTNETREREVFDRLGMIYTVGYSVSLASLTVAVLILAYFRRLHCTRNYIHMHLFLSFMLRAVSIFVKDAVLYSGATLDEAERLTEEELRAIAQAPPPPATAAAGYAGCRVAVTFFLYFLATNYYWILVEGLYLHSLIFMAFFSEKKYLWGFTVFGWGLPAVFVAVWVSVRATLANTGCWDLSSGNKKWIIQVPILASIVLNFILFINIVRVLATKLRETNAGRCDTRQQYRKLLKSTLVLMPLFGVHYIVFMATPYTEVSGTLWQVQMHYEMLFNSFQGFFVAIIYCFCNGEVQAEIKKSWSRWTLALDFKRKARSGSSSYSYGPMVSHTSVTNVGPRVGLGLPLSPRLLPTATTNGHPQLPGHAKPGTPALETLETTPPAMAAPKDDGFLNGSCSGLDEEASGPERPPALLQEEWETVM
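HEK-293-derived GP2 cells expressing PTHR1 and a GloSensor cAMP reporter, 3,000/well, plated overnight, given luciferin plus IBMX (each 0.5 mM as added) for 1 h at 37 °C, then compound for 1 h at 37 °C. Luminescence was read after 15 min at room temperature.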
HEK293 tox – cytotoxicity counter-screen for GLP-1 receptor inverse agonists | hit rate 0.13% among 410,000 | HEK293 cAMP-luciferase reporter cells, luminescence, 24 h | Potency, µM (titrated, usually from 38.3 µM), usual class: inhibitors;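 note: loss of luciferase light is scored as toxicity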
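A 23 nL compound transfer followed 12 hours of cell culture at 37 deg C; exposure then lasted 24 hr. Luciferase assay detection reagent was dispensed and plates read for luminescence after a 12 min room-temperature wait.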
GLP-1R agonist – agonists of human GLP-1 receptor; P43220; HEK293 GLP-1R CRE-luciferase, luminescence, 4-6 h; cells express a hypersensitive GLP-1R form; Potency, µM (top dose mostly 45.6 µM), actives largely listed as activators; hit rate 0.007% among 380,000; AID 624172
GLP1R inv ag – acts as inverse agonist at human GLP-1 receptor; P43220; Potency, µM (doses to about 38.3 µM), usual class: inhibitors; hit rate 1.6% among 410,000; HEK293 GLP-1R CRE-luciferase, luminescence, 24 h; GLP-1R form is constitutively active; note: nearly all actives have a fitted effect of over 55% in size
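Stable HEK293 clone (constitutively active GLP-1R + cAMP-response luciferase); 200 cells/uL plated, 12 h pre-culture, compound 24 hr, 37 deg C/5% CO2; detection reagent 12 min RT; luminescence.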
Each line names hits and unclear results; the compound was inactive in the other large screens. Calls come from the whole dose curve; as a rule, active = well fitted curve in the direction sought with a large enough effect; inconclusive = small, poorly fitted or top-dose-only effect, or another doubt; inactive = no such curve, though single readings can be large; an effect the other way counts as inactive or inconclusive.

Clc1cc2cccnc2c2ncccc12	HEK293 tox inconclusive, GLP1R inv ag 4.47µM
COc1cc(C)c(Cl)c(C)c1S(=O)(=O)NC1CC(C)(C)NC(C)(C)C1	GLP1R inv ag 5.6µM
CCOC(=O)c1ccc(N/C(=N\S(=O)(=O)c2ccccc2C)c2ccccc2)cc1	GLP1R inv ag inconclusive
Cc1ccc(S(=O)(=O)N2CCN(CC(=O)Nc3ccc(N4CCOCC4)cc3)CC2)cc1C	none
C=C(NCc1ccccc1)c1ccccc1O	none (no result: PTHR1 ag, HEK293 tox, GLP1R inv ag)
CSc1nc(-c2ccccc2)nc(N2CCN(C)CC2)c1C(C)=O	GLP1R inv ag 3.2µM
Cc1ccc(S(=O)(=O)N2CCC(C(=O)OCC(=O)N(C)CC(=O)Nc3ccc(F)cc3)CC2)cc1C	none
CC[C@H](C)[C@@H](CN[C@H](CCCCNC)CNC)NCC1CCCC1	none
C=CCC[C@H](Cc1ccc(F)cc1)C(=O)OC[C@@H](Cc1c[nH]c2ccccc12)NC(=O)[C@H](CC=C)CC(=O)N(CCO)Cc1ccccc1	HEK293 tox inconclusive, GLP1R inv ag 2.8µM
c1ccc(COc2cccc(-c3cc4nc(NCc5cccs5)ccn4n3)c2)cc1	GLP1R inv ag 4.47µM
Cc1cc(/C=C2/SC(=S)N(c3cccc(C(F)(F)F)c3)C2=O)c(C)n1-c1cccnc1	GLP1R inv ag 5.01µM
CC1=C(C(=O)OCc2ccc3c(c2)OCO3)C(c2ccccc2OCc2ccccc2)NC(=O)N1 (configuration not stated)	none
C=CCNC(=O)c1ccc(C2SCC(=O)N2Cc2ccccc2)cc1 (configuration not stated)	none
OC(CNCCc1ccccc1)COc1ccc(OCC(O)CNCCc2ccccc2)cc1 (configuration not stated)	HEK293 tox inconclusive, GLP1R inv ag inconclusive
CCn1c2ccccc2c2cc(NC(=O)CN3CCCC3)ccc21	GLP1R inv ag inconclusive
CN(c1ccc(OCC(=O)NC2CCC(O)CC2)cc1)S(=O)(=O)c1ccc(Cl)cc1 (configuration not stated)	none
COc1ccc(OC(C)C(=O)NCCC2=CCCCC2)cc1 (configuration not stated)	GLP1R inv ag 11.2µM
CN1C2CCC1CC(N(CCc1ccccc1)C(=O)c1ccc(Cl)cc1)C2 (configuration not stated)	GLP1R inv ag 10µM
Cc1cc(C)c(-n2nnnc2SCC(=O)c2cccs2)c(C)c1	GLP1R inv ag 12.6µM
COc1ccc(Cl)cc1-c1nc(SCC(=O)NCC2CCCO2)n[nH]1 (configuration not stated)	none
CCCCN1CC(COCc2ccccc2)Oc2cccc(Oc3ccc(F)cc3)c2S1(=O)=O (configuration not stated)	GLP1R inv ag 3.5µM
COc1ccccc1-c1nn(CCC(=O)Nc2ccc(C)cc2)c2nc(C)cc(C)c12	GLP1R inv ag inconclusive
COc1ccc(C(=O)c2c(C)c3ccccc3n2CC(O)CNC(C)C)cc1 (configuration not stated)	PTHR1 ag inconclusive, HEK293 tox 8.9µM, GLP1R inv ag 2.2µM
OC(CNCCc1ccc(Cl)cc1)COc1ccc2ccccc2c1 (configuration not stated)	HEK293 tox inconclusive, GLP1R inv ag inconclusive
CCCC(=O)OC/C(O)=C(\C#N)c1nc2ccccc2[nH]1	HEK293 tox 10µM, GLP1R inv ag inconclusive
COc1cccc(CN(C)C(=O)CCN(c2ccccc2)S(=O)(=O)c2ccc(C)cc2)c1OC	GLP1R inv ag 8.9µM
O=c1[nH]c(=S)[nH]c2nc(-c3ccccc3)cnc12	none
O=C(OCC1OC(OC(=O)c2cc(O)c(O)c(OC(=O)c3cc(O)c(O)c(O)c3)c2)[C@@H](OC(=O)c2cc(O)c(O)c(OC(=O)c3cc(O)c(O)c(O)c3)c2)C(OC(=O)c2cc(O)c(O)c(OC(=O)c3cc(O)c(O)c(O)c3)c2)C1OC(=O)c1cc(O)c(O)c(OC(=O)c2cc(O)c(O)c(O)c2)c1)c1cc(O)c(O)c(OC(=O)c2cc(O)c(O)c(O)c2)c1 (some centres not stated)	none (no result: PTHR1 ag, HEK293 tox, GLP1R inv ag)
CC(C)(C)OC(=O)[C@H](Cc1ccccc1)NC(=O)c1nc[nH]c1C(=O)N1CCN(C(=O)OC(C)(C)C)CC1	GLP1R inv ag 4.47µM
COCCCNc1ccn2nc(-c3cccc(Cl)c3)cc2n1	GLP1R inv ag inconclusive
O=C(OCC(=O)N1CCCCCC1)c1ccc(F)cc1F	none
CC(=O)Nc1ccc(N(C(=O)c2ccccn2)C(C(=O)NC2CCCCC2)c2ccc(F)cc2)cc1 (configuration not stated)	none
O=C(CNC(=O)c1ccco1)N=Nc1c(O)[nH]c2ccc([N+](=O)[O-])cc12	HEK293 tox inconclusive
COc1ccccc1N1CCN(C(=O)c2ccc3[nH]c4c(c3c2)CCCC4)CC1	GLP1R inv ag 10µM
O=C(Nc1nc(-c2ccc(Br)cc2)ns1)c1ccc(F)cc1	none (no result: GLP-1R agonist)
Cc1ccc(NCc2ccccc2-c2nnc(-c3ccccc3Cl)o2)c(C)c1	none (no result: GLP-1R agonist)
CCOc1ccccc1N1CCN(c2nc3ccccc3nc2C(C#N)C(=O)OC(C)C)CC1 (configuration not stated)	GLP1R inv ag 5µM
Cc1nn2c(NC(C)C)c3c(nc2c1-c1ccccc1)CCC3	GLP1R inv ag 10µM
CCn1c(C)nc2cc(C(=O)NNC(=O)CN(C)S(=O)(=O)c3ccc(NC(C)=O)cc3)ccc21	none
COc1ccccc1N1CCN(C(=O)c2cnc(N3CCCCC3)c3ccccc23)CC1	HEK293 tox inconclusive, GLP1R inv ag 3.55µM (no result: GLP-1R agonist)
Cc1cc(C)nc(Sc2ncnc(N)c2[N+](=O)[O-])n1	HEK293 tox inconclusive, GLP1R inv ag inconclusive
CCc1ccc(OCC(=O)NC2CCCCC2)c(Br)c1	GLP1R inv ag inconclusive
CC1C(=O)C(C)C(c2ccc(Br)cc2)NC1c1ccc(Br)cc1 (configuration not stated)	none
CCc1cccc(NC(=O)CSc2ncc3c(n2)-c2ccccc2N(Cc2ccccc2C)S3(=O)=O)c1	none (no result: GLP-1R agonist)
CCCn1c(NC(=O)c2ccccc2)nc2ccccc21	HEK293 tox inconclusive, GLP1R inv ag 11µM
Cc1ccccc1OCc1nc2ccccc2n1Cc1ccccc1Cl	GLP1R inv ag 3.5µM (no result: GLP-1R agonist)
COC(=O)c1sccc1S(=O)(=O)N(CC(=O)Nc1ccccc1F)c1ccccc1	none (no result: GLP-1R agonist)
O=C(Nc1ccccc1OCc1ccccc1)c1ccccc1Br	GLP1R inv ag 10µM
Cc1onc(-c2c(Cl)cccc2Cl)c1C(=O)Nc1ccc(Cl)cn1	GLP1R inv ag 1.8µM
Cc1cc(C)c2nc(N3CCC(C(=O)N4CCN(C(=O)c5ccco5)CC4)CC3)sc2c1	GLP1R inv ag 7.9µM
C=C(C)CNC(=S)N=Nc1c(O)[nH]c2ccc([N+](=O)[O-])cc12	HEK293 tox 4.47µM
Cc1cccc(C(=O)OCCN2CCOCC2)c1	none
CC(C)NCCOCCSc1ccc(Cl)cc1	GLP1R inv ag 12.6µM
COc1cc2c3c(cccc3c1)C(=O)N(CCN1CCCC1)C2=O	GLP1R inv ag 4.5µM
